# Experimental data: PubChem BioAssay AID894 (National Center for Advancing Translational Sciences (NCATS), 2007)
# In all, about 150,000 compounds went through this assay and about 6,500 (4.3%) were called active. About 12% were inconclusive and are not listed. What follows is part of a selection rich in actives, with near analogues and random picks from the rest. Values without a mark were called inactive. The call rests on the fitted dose curve; in most records, active means well fitted inhibition curve with a large enough effect (not every such curve was filed as active); inconclusive means small, poorly fitted or top-dose-only effect, or another doubt; inactive means no such curve, though single readings can be large or run the other way.
# Biological target: 15-hydroxyprostaglandin dehydrogenase [NAD(+)] (Homo sapiens) (UniProt P15428)
# Experiment: qHTS Assay for Inhibitors of HPGD (15-Hydroxyprostaglandin Dehydrogenase)
# Conditions: purified HPGD, NADH fluorescence kinetic, PGE2 substrate; activity change, negative = inhibition: stronger effect = lower value
# Outline: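 20 nM HPGD preincubated 15 min at room temperature with compound in 50 mM Tris-HCl pH 8, 0.01% Tween 20. Started with 1 mM NAD+ and 30 uM prostaglandin E2; NADH fluorescence (360/450 nm) read 5 times over 30-s intervals, last minus first.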
# On the % scale 0 is the no-effect control and ±100 the full control effect; potency means the concentration at half of the fitted maximal effect.
# Chain of 15-hydroxyprostaglandin dehydrogenase [NAD(+)] (Homo sapiens) (P15428 whole entry, looked up): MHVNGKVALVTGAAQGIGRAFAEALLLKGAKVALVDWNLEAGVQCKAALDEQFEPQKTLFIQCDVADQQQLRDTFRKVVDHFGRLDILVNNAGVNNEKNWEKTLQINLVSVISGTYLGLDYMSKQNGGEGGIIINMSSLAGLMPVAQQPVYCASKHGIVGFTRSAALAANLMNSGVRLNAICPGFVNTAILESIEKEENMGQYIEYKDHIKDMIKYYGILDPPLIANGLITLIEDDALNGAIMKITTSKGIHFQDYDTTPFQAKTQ
Structure (SMILES),"activity change, negative = inhibition",Potency
COc1ccc(C(=O)Nc2ccc3nc(N4CCCCC4)cc(C)c3c2)cc1OC,-27.2%,
O=C(CSc1nnc(-c2ccncc2)o1)NCc1ccc(Cl)cc1,-1.7%,
N#CC1=C(N)Oc2cc(O)ccc2C1C1CCCCC1 (stereo not drawn),-8.6%,
CCS(=O)(=O)Nc1ccc(C2=NN(S(=O)(=O)c3ccc(F)cc3)C(c3ccco3)C2)cc1 (stereo not drawn),,12.6 µM (active)
COC(=O)C1=C(C(=O)OC)[C@@H]2N(C)c3ccccc3[C@@]23C[C@@H](C(=O)OC)N(S(=O)(=O)c2cccs2)C3=N1,-9.16%,
Cc1ccccc1NC(=S)N(CCCN1CCOCC1)Cc1cccs1,8.96%,
CC(C)CNC(=O)COC(=O)/C=C/c1ccco1,-11.3%,
COc1cc(OC)cc(C(=O)Nc2ccc(S(=O)(=O)Nc3cc(C)on3)cc2)c1,-20.6%,
CCOC(=O)c1c(C)[nH]c(C)c1C(=O)CSc1nc(N)cc(N)n1,-1%,
COC(=O)N1C(/C=C/C=C/c2ccc(OC)cc2)=Cc2ccccc2C1CC(C)=O (stereo not drawn),-15%,
CCc1ccc(NC(=O)CC2C(=O)NCCN2C(=S)Nc2ccccc2)cc1 (stereo not drawn),-10.9%,
CS(=O)(=O)Nc1cccc(C2=NN(S(=O)(=O)c3ccccc3)C(c3cccs3)C2)c1 (stereo not drawn),-7.08%,
Cc1sc(NC(=O)C2C3CCC(O3)C2C(=O)O)c(C(=O)OC(C)C)c1-c1ccc(Cl)cc1 (stereo not drawn),,35.5 µM (active)
Cc1cc(C(=O)N/N=C/c2ccc(O)c([N+](=O)[O-])c2)c(C)n1-c1ccc(F)cc1,-20.1%,
COc1ccc(CN(C(=O)CSc2nnc(-c3ccc(OC)c(OC)c3)o2)c2ccc(F)cc2)cc1,,14.1 µM (active)
COc1ccc(-c2nc3c(c4c2C[C@H](c2ccccc2)OC4)CN(C(=O)c2ccco2)CC3)c(C)c1,-11.6%,
COc1ccc(/C=N/OCC(=O)N(Cc2ccccc2)c2ccccc2C(=O)O)cc1,-8.65%,
CSC(=S)N/N=C/c1c[nH]c2ccccc12,-6.73%,
COCCNC(=O)COc1ccc(C)c(C)c1,,20 µM (active)
Cc1cc2oc(C(=O)Nc3c(C)n(C)n(-c4ccccc4)c3=O)c(C)c2cc1Cl,-3.54%,
S=C(NCC1COc2ccccc2O1)Nc1ccc(Br)cc1 (stereo not drawn),-26.7%,

Structure (SMILES),"activity change, negative = inhibition",Potency
CCCN1CNC(=S)N(CCc2ccccc2)C1,1.42%,
COc1ccc(CNC(=O)CCCn2nc(C)c([N+](=O)[O-])c2C)cc1,-13.5%,
COc1ccc(/C=C/C(=O)NC(=S)NN2CCCCC2c2cccnc2)cc1 (stereo not drawn),-29.9%,
Cc1nc(CC(=O)NNS(=O)(=O)c2ccc(F)c(Cl)c2)cs1,-9.95%,
Cc1c(NC(=O)CCCOc2ccccc2)cccc1[N+](=O)[O-],-12.9%,
Cc1c(NC(=O)Nc2ccccc2)cccc1[N+](=O)[O-],-4.65%,
CCCC/C(C)=N/NC(=O)NC1CCCCC1,-6.12%,
Cc1cccc(C)c1NC(=O)CSc1nnc(-c2ccccc2)n1Cc1ccc2c(c1)OCO2,-8.72%,
CCOC(=O)Cc1csc(SCC(=O)NC(C)C23CC4CC(CC(C4)C2)C3)n1 (stereo not drawn),-15.9%,
Cc1cccc(NC(=O)CSc2nnc(NC(=O)CN3CCOCC3)s2)c1,-8.48%,
CCN(CC)S(=O)(=O)c1cccc(-c2n[nH]c(=S)n2/N=C/c2ccc(C(=O)OC)cc2)c1,,6.31 µM (active)
COc1ccc(CC(=O)Nc2ccc(C(=O)NC(C)(C)C)cc2)cc1,-10.9%,
COc1cccc(N(CC(=O)N2CCc3ccccc3C2)S(C)(=O)=O)c1,-5.24%,
Cc1ccc(O)c(-c2cc(C(=O)Nc3c(C)n(C)n(-c4ccccc4)c3=O)[nH]n2)c1,,20 µM (active)
CC(CCO)Nc1nc2c([nH]1)c(=O)n(C)c(=O)n2C (stereo not drawn),-11.6%,
Cc1cccc(-n2c(N)c(C(=O)N3CCN(C)CC3)sc2=S)c1,,10 µM (active)
C=CCNC(=S)NNC(=O)COc1c(Cl)cc(Cl)cc1Cl,-21.2%,
Cn1c(=O)[nH]c(=O)c2c1nc(Br)n2CCCCSc1nc2ccccc2o1,,25.1 µM (active)
Cc1ccc2c(CSc3nncs3)cc(=O)oc2c1,-18.3%,
COCCCNC(=O)COc1cc(C)c(Cl)c(C)c1,-21.9%,
C/C(=N/NC(=O)c1ccc(Br)o1)c1ccc(C)o1,-27.2%,

Structure (SMILES),"activity change, negative = inhibition",Potency
N#Cc1ccccc1Sc1ccccc1C(=O)OCC(=O)NC1CCCCC1,-19.1%,
Cc1cccc(N2C(=O)C3C(c4ccccc4)OC4(C(=O)c5ccccc5C4=O)C3C2=O)c1 (stereo not drawn),-4.94%,
Cc1cn(C2OC[C@@H](O)[C@@H]2CO)c(=O)[nH]c1=O (stereo partly drawn),-7.64%,
O=S(=O)(NCCc1ccncc1)c1ccccc1,-10.2%,
CN(C)c1cc2c(Nc3ccc4c(cnn4Cc4ccccc4)c3)ncnc2cn1,,12.6 µM (active)
CC1CN(C(=O)c2ccc3c(c2)OCO3)OC(c2ccccc2)O1 (stereo not drawn),-4.25%,
COc1ccc(NS(=O)(=O)c2ccc(NC(=S)NC(=O)CC(C)C)cc2)cc1,-14.4%,
Cc1nc2ccccc2c2oc(C(=O)NCC3CCCO3)cc12 (stereo not drawn),-26%,
O=C(O)c1cccc(N=NN2CCCCCC2)c1,-9.76%,
O=S(=O)(NCCSc1ccccn1)c1ccc(Cl)cc1,-1.01%,
CCOc1cc(C(=S)N2CCOCC2)ccc1O,,12.6 µM (active)
O=C(N/N=C/c1coc2ccccc2c1=O)c1cc2ccccc2o1,-20%,
O=C(Nc1ccccc1)c1cc2ccccc2[nH]1,-6.75%,
O=C(OCC#CCSc1nnc(-c2ccncc2)o1)c1sc2ccccc2c1Cl,,20 µM (active)
COc1ccc(-c2nc3c(c4c2C[C@H](c2ccccc2)OC4)CN(C(=O)c2cccnc2)CC3)c(C)c1,-9.44%,
Cc1nnc(SCC(=O)Nn2cnnc2)s1,-0.465%,
Cc1cccc(NC(=O)CSc2nc3[nH]ncc3c(=O)[nH]2)c1,-11%,
COC(=O)C1=NNC2(c3ccc(C)cc3)C(=O)N(c3cccc(C)c3C)C(=O)C12 (stereo not drawn),-7.55%,
c1ccc2c(c1)CSc1sccc1C2=C1CCNCC1,-1.18%,
O=c1[nH]nc(CSCc2ccccc2Cl)[nH]1,-4.38%,
CC(=O)Nc1ccc(NC(=O)C(C)OC(=O)c2ccccc2C(=O)c2ccc(Cl)c([N+](=O)[O-])c2)cc1 (stereo not drawn),-2.62%,
